Reference: PubChem BioAssay AID1159580 (chemical genetic matrix, 2015)
Screen size: about 5,500 compounds; about 2,000 (36%) were called active. Not shown: some 18% with an inconclusive outcome. No stated cut-off is given here; in the data, active means normalized growth mostly below about 0.91 (no sharp cut-off); inconclusive means no clear call, values can overlap the other calls; inactive means mostly above about 0.92. The list shows a part of the results.

Assay: chemical genetic growth profiling, strain panel (AID 1159580);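 further: tested at 20 µM; growth read once vehicle control cultures reached saturation at 30 °C; 1 = growth at the plate median or of vehicle wells; lower values mean less growth of the strain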
Conditions: growth OD
[1] = S. cerevisiae deletion strains, locus YHR030C, strain SLT2, active compounds read low

Measured: normalized growth

O=C1CCO1
inactive: [1] 0.984 | S. cerevisiae deletion strains, locus YHR079C, strain IRE1, active compounds read low 0.99 | S. cerevisiae deletion strains, locus YJL095W, strain BCK1, active compounds read low 0.999 | S. cerevisiae deletion strains, locus YJR066W, strain TOR1, active compounds read low 0.946 | S. cerevisiae deletion strains, locus YLR113W, strain HOG1, active compounds read low 0.942 | S. cerevisiae deletion strains, locus YNL183C, strain NPR1, active compounds read low 0.951 | S. cerevisiae deletion strains, locus YOR231W, strain MKK1, active compounds read low 0.996 | S. cerevisiae deletion strains, locus YPL256C, strain CLN2, active compounds read low 0.992

CC1(C)/C(=N/OC(=O)c2cccc(C(F)(F)F)c2)[C@]2(C)CCC1C2
active: S. cerevisiae deletion strains, locus YML094W, strain GIM5, active compounds read low 1.18 [resistant]
inactive: S. cerevisiae deletion strains, locus YAL013W, strain DEP1, active compounds read low 1.01 | S. cerevisiae deletion strains, locus YBR229C, strain ROT2, active compounds read low 1.01 | S. cerevisiae deletion strains, locus YDL101C, strain DUN1, active compounds read low 1.04 | S. cerevisiae deletion strains, locus YDL134C, strain PPH21, active compounds read low 1 | S. cerevisiae deletion strains, locus YDR150W, strain NUM1, active compounds read low 0.989 | S. cerevisiae deletion strains, locus YEL061C, strain CIN8, active compounds read low 1.04 | S. cerevisiae deletion strains, locus YGR078C, strain PAC10, active compounds read low 0.996 | S. cerevisiae deletion strains, locus YGR229C, strain SMI1, active compounds read low 0.999 | [1] 0.88 | S. cerevisiae deletion strains, locus YHR087W, strain rtc3, active compounds read low 0.99 | S. cerevisiae deletion strains, locus YJR043C, strain POL32, active compounds read low 0.978 | S. cerevisiae deletion strains, locus YJR075W, strain HOC1, active compounds read low 0.979 | S. cerevisiae deletion strains, locus YKL190W, strain CNB1, active compounds read low 1.01 | S. cerevisiae deletion strains, locus YLR039C, strain RIC1, active compounds read low 0.977 | S. cerevisiae deletion strains, locus YLR058C, strain SHM2 (second series), active compounds read low 1.01 | S. cerevisiae deletion strains, locus YLR085C, strain ARP6, active compounds read low 1 | S. cerevisiae deletion strains, locus YLR262C, strain YPT6, active compounds read low 0.964 | S. cerevisiae deletion strains, locus YMR219W, strain ESC1, active compounds read low 0.987 | S. cerevisiae deletion strains, locus YMR263W, strain SAP30, active compounds read low 0.967 | S. cerevisiae deletion strains, locus YMR307W, strain GAS1, active compounds read low 0.741 | S. cerevisiae deletion strains, locus YNL128W, strain TEP1, active compounds read low 1.01 | S. cerevisiae deletion strains, locus YNL153C, strain GIM3, active compounds read low 0.963 | S. cerevisiae deletion strains, locus YNL298W, strain CLA4 (second series), active compounds read low 0.987 | S. cerevisiae deletion strains, locus YNL322C, strain KRE1, active compounds read low 1.02 | S. cerevisiae deletion strains, locus YNR030W, strain Alg12, active compounds read low 1.01 | S. cerevisiae deletion strains, locus YOL006C, strain TOP1, active compounds read low 0.898 | S. cerevisiae deletion strains, locus YPL055C, strain LGE1, active compounds read low 1 | S. cerevisiae deletion strains, locus YPL241C, strain CIN2, active compounds read low 1.01 | S. cerevisiae deletion strains, locus YPR135W, strain CTF4, active compounds read low 1.06 | S. cerevisiae strains, strain wild type, active compounds read low 0.999
